Hit rate of the full screen: of about 290,000 compounds, about 3,000 (1%) were called active. Cut-off read from the data, not from the text of the source: active = inhibition mostly above about 36% (no sharp cut-off); inactive = mostly below about 34%. Only a selection was taken, and actives are over-represented in it overall.
Test: inhibition of NOD1-driven NF-kB reporter – cell-based, luminescence, uHTS, primary screen (AID 1578);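 note: HEK-293T reporter cells stimulated with the NOD1 agonist gamma-tri-DAP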
Settings: NOD1-driven NF-kB luciferase reporter cells, at 4 µM, active compounds read high
For `O=C(CC1Sc2ccccc2NC1=O)OC(C(=O)NCCc1ccccc1)c1cccnc1` (centres undefined), the inhibition was 3.7% (inactive). With `CN1CCN(C(=O)C2CCCN(S(=O)(=O)c3ccc(F)cc3)C2)CC1` (centres undefined) the inhibition was -7.3% (inactive). With `CCNC(=S)N(Cc1ccc2c(c1)OCO2)C1CC(=O)N(c2ccc(F)cc2)C1=O` (centres undefined) the inhibition was -9.3% (inactive). In the case of `Cc1ccc(OCCCC(=O)NCc2ccco2)c(C)c1`, the inhibition is reported as -28.1% (inactive). With `CCN(CC)CCCNC(=O)C1c2ccccc2C(=O)N(C)C1c1ccc(OC)cc1` (centres undefined) the inhibition was 99.8% (active). For `O=C(c1cc(-c2ccccc2)n[nH]1)N1CCc2c([nH]c3ccccc23)C1c1ccccn1` (centres undefined), the inhibition was -14.3% (inactive). In the case of `O=Cc1c(C(=O)O)n(CC(=O)O)c2ccccc12`, the inhibition is reported as -37% (inactive). For `COc1cc(NC(=O)CSc2nnc(-c3cc(C)on3)o2)cc(OC)c1`, the inhibition was 9.9% (inactive). For `COc1ccc(/C=C2/Sc3ccc(C(=O)NCCCN4CCOCC4)cc3NC2=O)cc1OC`, the inhibition was 29.5% (inactive). For `COc1nc(OC)nc(N2CCC(C(=O)NCC3CCCCC3)CC2)n1`, the inhibition was -10.9% (inactive). For `O=C(/C=C/Nc1ccccc1Br)c1ccccn1`, the inhibition was 84.5% (active). With `O=C(CSc1cn[nH]n1)Nc1ccccc1C(F)(F)F` the inhibition was -20.2% (inactive). In the case of `CN=C1SC(CC(=O)Nc2ccccc2F)C(=O)N1/N=C/c1ccc(O)c(OC)c1` (centres undefined), the inhibition is reported as 47.1% (active). For `COc1ccccc1CNc1nc(C)c(C(C)=O)s1`, the inhibition was 12.6% (inactive). For `c1ccc(OCc2nnc3sc(C4COc5ccccc5O4)nn23)cc1` (centres undefined), the inhibition was 1.5% (inactive). With `COc1ccc(C(=O)/C=C/Nc2ccc(S(=O)(=O)Nc3nc(C)cc(C)n3)cc2)cc1OC` the inhibition was -18.8% (inactive). With `CCc1ccc(NC(=O)c2cnn3ccccc23)cc1` the inhibition was 50.8% (inactive). In the case of `Nc1ccc(Oc2cc(N)cc(Oc3ccccc3)c2)cc1`, the inhibition is reported as -12.3% (inactive). In the case of `COc1cc2[nH]c(=O)n(C3CCCCC3)c(=O)c2cc1OC`, the inhibition is reported as 3.9% (inactive). With `CC[n+]1c(/C=C/c2ccc(OC)c(OC)c2)ccc2ccccc21` the inhibition was -81.5% (inactive). With `CCCCN(C)C1CCN(C(=S)Nc2ccc(OC)cc2)CC1` the inhibition was -31.8% (inactive). For `COc1ccc(/C=C/C(=O)C(C(N)=O)=C2SCCS2)cc1`, the inhibition was -16.2% (inactive). With `CS(=O)(=O)Nc1ccc(C(=O)NCCC2=CCCCC2)cc1` the inhibition was -9.5% (inactive). With `COc1cc(C=C(c2nc3ccccc3s2)c2nc3ccccc3s2)ccc1O` the inhibition was 7.4% (inactive). In the case of `COc1cc(NC(=O)CC(C)n2ccnc2)cc(OC)c1` (centres undefined), the inhibition is reported as -0.2% (inactive). With `Cc1nn(C(C)(C)C)c(OC(=O)c2ccc(Br)o2)c1Sc1ccccc1` the inhibition was 19.3% (inactive). In the case of `CC1CC(=O)C2=C(C1)Nc1ccccc1N=C2` (centres undefined), the inhibition is reported as 11.1% (inactive). With `COc1ccc(Cc2nnc(SCC(=O)NC3CCCC3)o2)cc1` the inhibition was 71.8% (active). With `O=C(Cc1ccc(Br)c2ccccc12)N/N=C/c1ccccn1` the inhibition was 7.4% (inactive). For `C/C(=N\NC(=O)C1(C)CC1(Br)Br)c1ccc(NC(=O)c2ccc(C)o2)cc1` (centres undefined), the inhibition was 13.4% (inactive). For `O=c1c[n+]([O-])c2ccccc2n1OCc1ccccn1`, the inhibition was 0.2% (inactive). With `CCN(CC)S(=O)(=O)c1cc([N+](=O)[O-])ccc1NNC(=O)Nc1ccc(F)cc1` the inhibition was 2% (inactive). In the case of `O=[N+]([O-])c1cc(CN2CCOCC2)c2cccnc2c1O`, the inhibition is reported as 51.3% (active). For `COc1ccc(C2NCCc3cc(OC)c(OC)cc32)cc1OC` (centres undefined), the inhibition was -2.7% (inactive). For `CCCC[C@@H]1CNC(=S)N1CCc1cccc(F)c1`, the inhibition was -29.2% (inactive). With `Cc1cccc(C(=O)NC(=O)Nc2c(C)cc(C)nc2C)c1` the inhibition was -46.9% (inactive). In the case of `COc1cc(C(=O)NS(=O)(=O)c2ccccc2C)ccc1Cc1cn(C)c2ccc(NC(=O)OC3CCCC3)cc12`, the inhibition is reported as 39.2% (active). In the case of `CCOC(=O)N1CCN(C(=O)CSCC(=O)Nc2nc(-c3ccc(-c4ccccc4)cc3)cs2)CC1`, the inhibition is reported as 58.2% (active). For `CC(=O)/C(C(=N)N1CCN(c2cccc(Cl)c2)CC1)=C(\C)O`, the inhibition was 24.8% (inactive). In the case of `O=C(Cc1ccccc1)N/N=C/c1cc(Br)cs1`, the inhibition is reported as 1.2% (inactive). In the case of `COc1cc2c3nnc(-c4ccc(F)cc4)c-3cn(Cc3ccc(C)cc3)c2cc1OC`, the inhibition is reported as -31.5% (inactive). With `CCOC(=O)c1c(C)[nH]c(C)c1C(=O)CSc1nc2ccccc2c(=O)n1-c1ccc(F)cc1` the inhibition was -19.8% (inactive). For `Cc1ccc(S(=O)(=O)n2cc(-c3ccccc3)c(N)n2)cc1`, the inhibition was -4.9% (inactive). In the case of `Cc1ccccc1-n1nc2c(c1NC(=O)c1c(-c3ccccc3Cl)noc1C)CS(=O)(=O)C2`, the inhibition is reported as -10.3% (inactive). For `CCOC(=O)Cc1csc(SC(C)C(=O)NCC(=O)Nc2ccc(F)c(F)c2F)n1` (centres undefined), the inhibition was -36.3% (inactive). In the case of `N#C/C(=C(/O)COC(=O)c1ccc(C#N)cc1)c1nc2ccccc2s1`, the inhibition is reported as -35.4% (inactive). With `C=CCc1cc(Cl)ccc1OCCNCCCOC` the inhibition was -15.8% (inactive). In the case of `COc1ccc(CN(CC(=O)NCc2ccco2)C(=O)CCC(=O)Nc2ccccn2)cc1`, the inhibition is reported as -20.6% (inactive). In the case of `CC1=C(C(=O)N(C)C)C(c2cccc(Cl)c2)NC(=O)N1` (centres undefined), the inhibition is reported as -23.2% (inactive). With `O=C(NCCc1ccccc1)C(=O)NCC1OCCN1S(=O)(=O)c1ccc(Cl)cc1` (centres undefined) the inhibition was -1.1% (inactive). In the case of `Cc1cccc(NC(=O)C2COc3ccccc3O2)c1` (centres undefined), the inhibition is reported as -23% (inactive). For `O=C(NC(=S)NCCO)c1sc2ccccc2c1Cl`, the inhibition was -51.4% (inactive). For `CC12C(=O)N(c3ccc(C(=O)N4CCOCC4)cc3)C(=O)C1C1c3ccccc3C2c2ccccc21` (centres undefined), the inhibition was -20.5% (inactive). In the case of `N#Cc1nc(Cc2ccccc2)oc1NCc1ccccc1`, the inhibition is reported as -5.9% (inactive). In the case of `O=C(/C=C/c1ccc([N+](=O)[O-])cc1)Nc1ncc([N+](=O)[O-])s1`, the inhibition is reported as 54.9% (active). In the case of `Cc1ccc(-c2nc(=S)c3c(n2CCN2CCOCC2)CC(C)(C)OC3)cc1`, the inhibition is reported as -25.9% (inactive). With `CCN(CC)C(=S)SC1CCCCN(C(=O)c2ccccc2)C1=O` (centres undefined) the inhibition was 65.6% (active). With `Nc1cccc2c1C(=O)N(C(=O)/C=C/c1cccc(Br)c1)C2=O` the inhibition was 3.9% (inactive). For `Cc1nn(C)cc1CN1CCC(n2nccc2NC(=O)CCCc2ccccc2)CC1`, the inhibition was -26.7% (inactive). With `COc1ccc(C(=O)NCc2nnc(SCC(=O)N3CCCCC3)o2)cc1OC` the inhibition was 8.1% (inactive). In the case of `Cc1cc(/C=C2\SC(=Nc3ccc(F)cc3)NC2=O)c(C)n1-c1ccc(S(N)(=O)=O)cc1`, the inhibition is reported as -10.7% (inactive). With `O=c1oc2ccccc2cc1-c1ccccc1` the inhibition was -31.9% (inactive). For `Cc1cccc(NC(=O)CSC2=NN3CCCC(=O)N=C3S2)c1C`, the inhibition was 7.2% (inactive). In the case of `Cn1cnnc1SCc1ccc(C#N)cc1Cl`, the inhibition is reported as -35.4% (inactive). For `O=C1CC(N(CCc2ccccc2)C(=S)Nc2ccccc2)C(=O)N1c1ccc(Br)cc1` (centres undefined), the inhibition was -50% (inactive). With `COc1ccc(CNCCC(c2ccccc2)c2ccc(OC(C)C)cc2)cc1OC` (centres undefined) the inhibition was -3.1% (inactive). In the case of `Cc1cccc(C)c1Nc1nnc(SCc2nc3ccccc3s2)s1`, the inhibition is reported as -39.5% (inactive). In the case of `COc1ccccc1Nc1nc(N)nc(CN2CCCCC2)n1`, the inhibition is reported as -0.3% (inactive). For `COC(=O)c1ccc(NC(=O)CNC(=O)C2CCCCC2)cc1`, the inhibition was -20.7% (inactive). For `CCOC(=O)N1CCN(C/C(C)=C/c2ccccc2)CC1`, the inhibition was -12% (inactive). For `Cc1ccc2sc(NC(=O)CSc3nc(C)cc(C)c3C#N)nc2c1`, the inhibition was -16.6% (inactive). In the case of `C=C1CCC[C@]2(C)C[C@H]3OC(=O)C(CN(Cc4ccc(OC)c(OC)c4)CC(C)O)[C@H]3CC12` (some centres undefined), the inhibition is reported as 33.5% (active). With `N#CC(c1nc2ccccc2nc1N1CCCC1)S(=O)(=O)c1ccccc1` (centres undefined) the inhibition was 10.2% (inactive). In the case of `O=C(Nc1ncc([N+](=O)[O-])s1)c1ccc2c(c1)OCO2`, the inhibition is reported as 69% (active). For `CN1C(=O)C2(C(C#N)=C(N)N(c3cc(Cl)cc(Cl)c3)C3=C2C(=O)CC(C)(C)C3)c2ccccc21` (centres undefined), the inhibition was -0.6% (inactive). With `CCOCCc1nnc(NC(=O)C(C)Oc2ccccc2)s1` (centres undefined) the inhibition was -60.4% (inactive). For `COc1ccc(-c2nc(CN3CCN(c4cc(C)nc(C)c4)CC3)c(C)o2)c2ccccc12`, the inhibition was -23.4% (inactive). With `Cc1ccc(/C=N/N(C)C2=NS(=O)(=O)c3ccccc32)cc1` the inhibition was 5% (inactive). In the case of `Cc1nc(SCC(=O)NCc2ccco2)c2oc3ccccc3c2n1`, the inhibition is reported as -2.6% (inactive). In the case of `Cn1c(=O)c([N+](=O)[O-])c(Cl)c2ccccc21`, the inhibition is reported as -31.4% (inactive). For `O=C(NCc1ccccc1)C1CCN(c2nc(-c3ccccc3)nc3c2CCC3)CC1`, the inhibition was 15.8% (inactive). With `CC(=O)Nc1ccc2sc(C)nc2c1` the inhibition was -14.2% (inactive). In the case of `CC1=Nc2cc(C(=O)NCCCOC(C)C)ccc2Sc2ccccc21`, the inhibition is reported as 3.6% (inactive). With `COc1ccc(C2C(C#N)=C(N)OC3=C2C(=O)CCC3)cc1Cn1nc(C)c([N+](=O)[O-])c1C` (centres undefined) the inhibition was -8.7% (inactive). With `Cc1cccc2sc(NNC(=O)c3cc(-c4cccs4)nc4ccccc34)nc12` the inhibition was 86.7% (active). In the case of `CC(C)Cc1ccc(C(C)C(N)=NCCc2ccccc2)cc1` (centres undefined), the inhibition is reported as -10.4% (inactive). With `N#CCc1c(C#N)c(N)nc(N2CCCC(O)C2)c1C#N` (centres undefined) the inhibition was -18.2% (inactive). For `Cc1cc([N+](=O)[O-])ccc1NC(=O)Nc1ccc(F)cc1F`, the inhibition was -5% (inactive). With `CCc1cccc2c(C(=O)COC(=O)c3ccc(O)cc3)c[nH]c12` the inhibition was -17.9% (inactive). With `COc1cc(/C=C/C(=O)OCC(=O)Nc2cc(C)c(C)cc2[N+](=O)[O-])ccc1O` the inhibition was -8.4% (inactive). For `O=c1[nH]c(/C(Cl)=C/c2c(F)cccc2Cl)nc2cc(Cl)ccc12`, the inhibition was 25.9% (inactive). In the case of `Cc1noc(C)c1S(=O)(=O)N1CCCC(C(=O)NCCc2ccccc2)C1` (centres undefined), the inhibition is reported as -28.4% (inactive). With `CCN(CC)S(=O)(=O)c1cc(NC(=O)CCCOc2ccc(C(C)=O)cc2)ccc1C` the inhibition was 6.3% (inactive). For `CC(=O)c1cccc(CN2CCN(C3CCCCC3)C(CCO)C2)c1` (centres undefined), the inhibition was -6.2% (inactive).

— PubChem BioAssay AID1578 (Sanford-Burnham Center for Chemical Genomics, 2009)
